From PubChem
aSyn UTR act – Activators working through SNCA 5'UTR binding (MLPCN). activity score, % (tested at 7.5 µM), hits read low. AID 1814. alpha-synuclein 5'UTR reporter, activators screen. 300,000 compounds, 7.1% hits; in the data active means activity score below about -60%
Active calls of the source: *. The list is a sample of the results.

SMILES	aSyn UTR act
Cc1occc1C(=O)NNC(=S)Nc1ccccc1C(F)(F)F	-85.7*
Cc1cc(N2CCOCC2)nc2ccc(NC(=O)CCC(=O)N3CCN(c4ccc(F)cc4)CC3)cc12	-72.1*
O=c1[nH]c(Cc2cccs2)nc2scc(-c3ccc(Cl)cc3)c12	-76.8*
CC(=O)Oc1ccc2c(=O)c(-c3ccccc3)coc2c1	-145.8*
Cc1c(O)ccc(/C(Cc2ccc3ccccc3n2)=N\N)c1O	-64.0*
O=C(Nc1cccc(Cl)c1)c1ccc2ncsc2c1	-266.2*
O=C(Nc1ccc(F)cc1)c1c(Cl)nc2ccccn12	-111.5*
O=C(NC1CCCCCCC1)c1c(O)c2ccccc2[nH]c1=O	-99.4*
Cc1sc2nc3ccc(N4CCCCC4)nn3c(=O)c2c1C	-180.7*
COC(=O)CCC(=O)c1oc2ccc(Br)cc2c1N	-82.7*
CCc1ccc(OCc2cnc(Cl)s2)cc1	-78.2*
O=C(CSc1nc2ccc(Cl)cc2[nH]1)c1ccc2c(c1)OCO2	-67.5*
CSc1nsc(SCC(=O)Nc2ccc(OC(C)=O)cc2)n1	-123.7*
Cc1cc(C(=O)N/N=C/c2c(C)nn(-c3ccccc3)c2C)c(C)o1	-69.2*
Cc1cc(C(=O)Nc2ccc(N3CCCC3)c(Cl)c2)ccc1[N+](=O)[O-]	-61.8*
O=C(N/N=C/c1cc2c3c(c1O)CCCN3CCC2)c1ccccc1O	104.3
N#CCCCC#Cc1ccc2c(c1)COc1c3ccccc3nn1-2	76.7
Cc1cc(/C=N/Nc2ccc([N+](=O)[O-])cn2)c(C)n1-c1ccccc1	-136.6*
CCN(CC)c1ccc(NC(=S)NC(=O)c2ccco2)cc1	-213.8*
CN(C)c1ccc(C(=O)/C=C/c2ccc(Br)cc2)cc1	-78.8*
C=CCNc1nc(Cl)nc(Nc2ccccc2)n1	-71.6*
COc1ccc2c(c1)CCc1c-2n[nH]c1C(=O)NCCC(C)C	-71.3*
O=C(Nc1ccc(N2CCOCC2)cc1)c1cnccn1	66.6
O=C(Nc1nc2c(s1)CCCC2)c1cccnc1	-163.9*
CCCCC(=O)Nc1ccc2c(c1)nc1n2CCOC1	-76.8*
SMILES	aSyn UTR act
O=C(Nc1ccc2c(c1)OCO2)c1ccc(CN2CCOCC2)cc1	-104.0*
O=C(NC(=S)Nc1ccc2c(c1)OCCO2)c1cccc2ccccc12	-82.4*
O=C(CCN1C(=O)/C(=C/c2ccc(F)cc2)SC1=S)NC1C=CS(=O)(=O)C1 (configuration not stated)	-72.6*
CCOC(=O)c1cc(C(=O)Nc2ccccc2F)nn1C	-159.2*
CCC(=O)C1CCCN(C(=O)CCc2nnc(-c3ccc(C(C)=O)s3)o2)C1 (configuration not stated)	-87.7*
Fc1ccc(-n2ncc3c(SCc4cccnc4)ncnc32)cc1	-137.5*
Oc1ccc(/C=N/Nc2nccnc2Cl)cc1	-123.9*
Cc1ccccc1OCc1nc2ccccc2n1C	-169.8*
CCOc1ccccc1C(=O)Nc1ccc2nc3n(c(=O)c2c1)CCCCC3	-77.0*
COc1ccc(-c2nnn(Cc3ccccc3)n2)cc1	-167.5*
COc1cccc(CN(C)C(=O)c2ccc(COc3ccc(Cl)cc3)cc2)c1OC	-101.2*
O=C(Nc1ccccc1F)C(=O)Nc1cccc2ccccc12	-118.9*
O=C(c1ccco1)n1c(=S)nc2ccccn21	-172.0*
O=C(CCc1ccccc1)Nc1ccccc1	-80.3*
O=[N+]([O-])c1ccc(O)c(C=Nc2ccc3c(c2)OCCO3)c1	-62.0*
COc1cc(OC)cc(C(=O)NNC(=O)c2ccccn2)c1	72.7
Cn1c2ccccc2c(=O)c2cc(C#Cc3ccccn3)ccc21	-127.0*
CC(NC(=O)c1cc(COc2ccccc2)on1)c1nccs1 (configuration not stated)	-169.1*
C/C(=N\NC(=O)c1ccc(Cn2cc(Br)cn2)o1)c1ccc(NC(=O)c2ccoc2C)cc1	-76.7*
Cc1ccc(/C=N/N2C(=O)c3ccccc3NC2c2ccc(C)cc2)cc1 (configuration not stated)	-83.7*
COc1cc(C)ccc1OCCCOc1ccccc1Cl	-207.3*
O=C(Nc1cccc(C(=O)O)c1)/C(=C\c1ccc2c(c1)OCO2)NC(=O)c1ccc(Br)o1	-67.9*
O=C(Nc1ccc2c(c1)OCO2)Oc1ccccc1	-105.7*
O=C(Nc1ccc(F)cc1F)c1cc2ccccc2oc1=O	-155.9*
Cc1ccccc1NC(=O)COc1ccc2c(c1)OC(C)(C)CC2=O	-87.7*
SMILES	aSyn UTR act
CN(CCC#N)C(=O)c1cc2c(s1)-c1ccccc1SC2	-91.0*
CC(CC(=O)NCc1ccccc1)C1CCCO1 (configuration not stated)	-62.0*
O=C(Nc1nccs1)c1ccc(-c2ccc([N+](=O)[O-])cc2)o1	-141.4*
O=c1[nH]cnc2nn(-c3ccccc3)nc12	-82.0*
Cc1ccc(-n2nc3ccc(NC(=O)C(C)C)cc3n2)cc1	-137.0*
O=C(Cn1cnc2ccc(Cl)cc2c1=O)c1cccs1	-136.1*
COc1ccc(C2=NOC(CN3C(=O)c4ccccc4S3(=O)=O)C2)cc1 (configuration not stated)	-175.4*
C=CCn1c(C)cc(C(=O)COc2nncc3ccccc23)c1C	-122.6*
Cc1ccc(-c2nc3ccsc3c(=O)[nH]2)cc1	-137.4*
Cc1cccc(NC(=O)c2ccccn2)c1C	-111.8*
Cc1ccc(C(=O)NC(=S)NCC2CCCO2)cc1Br (configuration not stated)	-154.6*
